Experimental data taken from PubChem BioAssay AID1159580 (chemical genetic matrix, 2015).
In all, about 5,500 compounds went through this assay and about 2,000 (36%) were called active. Roughly 18% stayed inconclusive and do not appear here. Cut-off read from the data, not from the text of the source: active = normalized growth mostly below about 0.91 (no sharp cut-off); inconclusive = no clear call, values can overlap the other calls; inactive = mostly above about 0.92. The list shows a part of the results.

Assay: chemical genetic growth profiling, strain panel (AID 1159580);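 note: tested at 20 µM; growth read once vehicle control cultures reached saturation at 30 °C; 1 = growth at the plate median or of vehicle wells; lower values mean less growth of the strain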
Conditions: growth OD
[1] = S. cerevisiae deletion strains, locus YAR019C, strain CDC15, stronger effect = lower value
[2] = S. cerevisiae deletion strains, locus YBL105C, strain PKC1, stronger effect = lower value
[3] = S. cerevisiae deletion strains, locus YBR135W, strain CKS1, stronger effect = lower value
[4] = S. cerevisiae deletion strains, locus YBR136W, strain MEC1, stronger effect = lower value
[5] = S. cerevisiae deletion strains, locus YBR160W, strain CDC28, stronger effect = lower value
[6] = S. cerevisiae deletion strains, locus YDL017W, strain CDC7, stronger effect = lower value
[7] = S. cerevisiae deletion strains, locus YDL028C, strain MPS1, stronger effect = lower value
[8] = S. cerevisiae deletion strains, locus YDL101C, strain DUN1, stronger effect = lower value
[9] = S. cerevisiae deletion strains, locus YDL108W, strain KIN28, stronger effect = lower value
[10] = S. cerevisiae deletion strains, locus YDL132W, strain cdc53, stronger effect = lower value
[11] = S. cerevisiae deletion strains, locus YDL214C, strain PRR2, stronger effect = lower value
[12] = S. cerevisiae deletion strains, locus YDR052C, strain DBF4, stronger effect = lower value
[13] = S. cerevisiae deletion strains, locus YDR054C, strain cdc34, stronger effect = lower value
[14] = S. cerevisiae deletion strains, locus YDR226W, strain ADK1, stronger effect = lower value
[15] = S. cerevisiae deletion strains, locus YDR477W, strain SNF1, stronger effect = lower value
[16] = S. cerevisiae deletion strains, locus YER123W, strain YCK3, stronger effect = lower value
[17] = S. cerevisiae deletion strains, locus YER133W, strain GLC7, stronger effect = lower value
[18] = S. cerevisiae deletion strains, locus YFL009W, strain cdc4, stronger effect = lower value
[19] = S. cerevisiae deletion strains, locus YFL029C, strain CAK1, stronger effect = lower value
[20] = S. cerevisiae deletion strains, locus YFR003C, strain YPI1, stronger effect = lower value
[21] = S. cerevisiae deletion strains, locus YFR019W, strain FAB1, stronger effect = lower value
[22] = S. cerevisiae deletion strains, locus YFR028C, strain CDC14, stronger effect = lower value
[23] = S. cerevisiae deletion strains, locus YGR040W, strain KSS1, stronger effect = lower value
[24] = S. cerevisiae deletion strains, locus YGR052W, strain FMP48, stronger effect = lower value
[25] = S. cerevisiae deletion strains, locus YGR092W, strain DBF2, stronger effect = lower value
[26] = S. cerevisiae deletion strains, locus YHR030C, strain SLT2, stronger effect = lower value
[27] = S. cerevisiae deletion strains, locus YHR079C, strain IRE1, stronger effect = lower value
[28] = S. cerevisiae deletion strains, locus YHR082C, strain KSP1, stronger effect = lower value
[29] = S. cerevisiae deletion strains, locus YHR205W, strain SCH9, stronger effect = lower value
[30] = S. cerevisiae deletion strains, locus YIL147C, strain SLN1, stronger effect = lower value
[31] = S. cerevisiae deletion strains, locus YJL095W, strain BCK1, stronger effect = lower value
[32] = S. cerevisiae deletion strains, locus YJL128C, strain PBS2, stronger effect = lower value
[33] = S. cerevisiae deletion strains, locus YJL157C, strain FAR1, stronger effect = lower value
[34] = S. cerevisiae deletion strains, locus YJR016C, strain ILV3, stronger effect = lower value
[35] = S. cerevisiae deletion strains, locus YJR066W, strain TOR1 (second series), stronger effect = lower value
[36] = S. cerevisiae deletion strains, locus YJR066W, strain TOR1, stronger effect = lower value
[37] = S. cerevisiae deletion strains, locus YKL048C, strain ELM1, stronger effect = lower value
[38] = S. cerevisiae deletion strains, locus YKL067W, strain YNK1, stronger effect = lower value
[39] = S. cerevisiae deletion strains, locus YKL101W, strain HSL1, stronger effect = lower value
[40] = S. cerevisiae deletion strains, locus YKL193C, strain SDS22, stronger effect = lower value
[41] = S. cerevisiae deletion strains, locus YKL203C, strain TOR2, stronger effect = lower value
[42] = S. cerevisiae deletion strains, locus YLR113W, strain HOG1, stronger effect = lower value
[43] = S. cerevisiae deletion strains, locus YLR133W, strain CKI1, stronger effect = lower value
[44] = S. cerevisiae deletion strains, locus YLR403W, strain SFP1, stronger effect = lower value
[45] = S. cerevisiae deletion strains, locus YML070W, strain DAK1, stronger effect = lower value
[46] = S. cerevisiae deletion strains, locus YMR001C, strain CDC5, stronger effect = lower value
[47] = S. cerevisiae deletion strains, locus YMR205C, strain PFK2 (second series), stronger effect = lower value
[48] = S. cerevisiae deletion strains, locus YMR277W, strain FCP1, stronger effect = lower value
[49] = S. cerevisiae deletion strains, locus YNL006W, strain LST8, stronger effect = lower value
[50] = S. cerevisiae deletion strains, locus YNL020C, strain ARK1, stronger effect = lower value
[51] = S. cerevisiae deletion strains, locus YNL161W, strain CBK1, stronger effect = lower value
[52] = S. cerevisiae deletion strains, locus YNL183C, strain NPR1, stronger effect = lower value
[53] = S. cerevisiae deletion strains, locus YNL207W, strain RIO2, stronger effect = lower value
[54] = S. cerevisiae deletion strains, locus YNL222W, strain SSU72, stronger effect = lower value
[55] = S. cerevisiae deletion strains, locus YNL307C, strain MCK1 (second series), stronger effect = lower value
[56] = S. cerevisiae deletion strains, locus YOL078W, strain AVO1, stronger effect = lower value
[57] = S. cerevisiae deletion strains, locus YOL136C, strain PFK27, stronger effect = lower value
[58] = S. cerevisiae deletion strains, locus YOR061W, strain CKA2, stronger effect = lower value
[59] = S. cerevisiae deletion strains, locus YOR119C, strain RIO1, stronger effect = lower value
[60] = S. cerevisiae deletion strains, locus YOR231W, strain MKK1, stronger effect = lower value
[61] = S. cerevisiae deletion strains, locus YOR329C, strain SCD5, stronger effect = lower value
[62] = S. cerevisiae deletion strains, locus YPL031C, strain PHO85, stronger effect = lower value
[63] = S. cerevisiae deletion strains, locus YPL153C, strain RAD53, stronger effect = lower value
[64] = S. cerevisiae deletion strains, locus YPL204W, strain HRR25, stronger effect = lower value
[65] = S. cerevisiae deletion strains, locus YPL209C, strain IPL1, stronger effect = lower value
[66] = S. cerevisiae deletion strains, locus YPL256C, strain CLN2, stronger effect = lower value
[67] = S. cerevisiae deletion strains, locus YPR025C, strain CCL1, stronger effect = lower value
[68] = S. cerevisiae deletion strains, locus YPR106W, strain ISR1, stronger effect = lower value
[69] = S. cerevisiae deletion strains, locus YPR111W, strain DBF20, stronger effect = lower value
[70] = S. cerevisiae deletion strains, strain NNK1, stronger effect = lower value
[71] = S. cerevisiae deletion strains, strain TSCII, stronger effect = lower value
[72] = S. cerevisiae deletion strains, locus YAL013W, strain DEP1, stronger effect = lower value
[73] = S. cerevisiae deletion strains, locus YBR229C, strain ROT2, stronger effect = lower value
[74] = S. cerevisiae deletion strains, locus YDL134C, strain PPH21, stronger effect = lower value
[75] = S. cerevisiae deletion strains, locus YDR150W, strain NUM1, stronger effect = lower value
[76] = S. cerevisiae deletion strains, locus YEL061C, strain CIN8, stronger effect = lower value
[77] = S. cerevisiae deletion strains, locus YGR078C, strain PAC10, stronger effect = lower value
[78] = S. cerevisiae deletion strains, locus YHR087W, strain rtc3, stronger effect = lower value
[79] = S. cerevisiae deletion strains, locus YJR043C, strain POL32, stronger effect = lower value
[80] = S. cerevisiae deletion strains, locus YJR075W, strain HOC1, stronger effect = lower value
[81] = S. cerevisiae deletion strains, locus YLR039C, strain RIC1, stronger effect = lower value
[82] = S. cerevisiae deletion strains, locus YLR058C, strain SHM2 (second series), stronger effect = lower value
[83] = S. cerevisiae deletion strains, locus YLR085C, strain ARP6, stronger effect = lower value
[84] = S. cerevisiae deletion strains, locus YLR262C, strain YPT6, stronger effect = lower value
[85] = S. cerevisiae deletion strains, locus YML094W, strain GIM5, stronger effect = lower value
[86] = S. cerevisiae deletion strains, locus YMR219W, strain ESC1, stronger effect = lower value
[87] = S. cerevisiae deletion strains, locus YMR263W, strain SAP30, stronger effect = lower value
[88] = S. cerevisiae deletion strains, locus YNL153C, strain GIM3, stronger effect = lower value
[89] = S. cerevisiae deletion strains, locus YNL298W, strain CLA4 (second series), stronger effect = lower value
[90] = S. cerevisiae deletion strains, locus YNL322C, strain KRE1, stronger effect = lower value
[91] = S. cerevisiae deletion strains, locus YNR030W, strain Alg12, stronger effect = lower value
[92] = S. cerevisiae deletion strains, locus YPL055C, strain LGE1, stronger effect = lower value
[93] = S. cerevisiae deletion strains, locus YPL241C, strain CIN2, stronger effect = lower value
[94] = S. cerevisiae deletion strains, locus YPR135W, strain CTF4, stronger effect = lower value

Measured: normalized growth

CC1=CC(=O)N(c2ccc(OC(F)(F)F)cc2)C1=O
inactive: [32] 0.9 | [68] 0.901 | [69] 0.907 | [70] 0.893
active: [1] 0.852 | [2] 0.873 | [3] 0.857 | [4] 0.87 | [5] 0.873 | [6] 0.872 | [7] 0.857 | [8] 0.869 | [9] 0.868 | [10] 0.847 | [11] 0.467 | [12] 0.883 | [13] 0.853 | [14] 0.862 | [15] 0.377 | [16] 0.281 | [17] 0.339 | [18] 0.849 | [19] 0.837 | [20] 0.878 | [21] 0.512 | [22] 0.865 | [23] 0.384 | [24] 0.421 | [25] 0.217 | [26] 0.283 | [27] 0.35 | [28] 0.316 | [29] 0.331 | [30] 0.873 | [31] 0.302 | [33] 0.487 | [34] 0.862 | [35] 0.39 | [36] 0.272 | [37] 0.556 | [38] 0.509 | [39] 0.494 | [40] 0.863 | [41] 0.382 | [42] 0.336 | [43] 0.531 | [44] 0.326 | [45] 0.401 | [46] 0.854 | [47] 0.563 | [48] 0.868 | [49] 0.885 | [50] 0.558 | [51] 0.865 | [52] 0.201 | [53] 0.847 | [54] 0.864 | [55] 0.413 | [56] 0.858 | [57] 0.436 | [58] 0.576 | [59] 0.384 | [60] 0.4 | [61] 0.869 | [62] 0.311 | [63] 0.372 | [64] 0.391 | [65] 0.862 | [66] 0.33 | [67] 0.855 | [71] 0.859

O=C1C2C3C=CC(C3)C2C(=O)N1c1ccc(F)c(F)c1 (stereo not drawn)
inactive: [72] 1.01 | [73] 1.03 | S. cerevisiae deletion strains, locus YCL061C, strain MRC1, stronger effect = lower value 0.986 | [8] 0.993 | [74] 0.999 | [75] 0.997 | [76] 1.03 | [77] 0.994 | [26] 1.01 | [78] 0.995 | S. cerevisiae deletion strains, locus YJL187C, strain SWE1, stronger effect = lower value 1.01 | [79] 0.957 | [80] 1.01 | S. cerevisiae deletion strains, locus YKL190W, strain CNB1, stronger effect = lower value 0.99 | [81] 0.995 | [82] 0.981 | [83] 1.06 | [84] 0.992 | [85] 1.01 | [86] 1 | [87] 1 | [88] 0.983 | [89] 0.982 | [90] 1.02 | [91] 1.02 | [92] 1.06 | [93] 0.994 | [94] 0.975

CC(=O)c1ccc(N2C(=O)CSCC2=O)cc1
inactive: [72] 0.999 | [73] 0.999 | [8] 1.01 | [74] 0.977 | [75] 0.984 | [76] 1.02 | [77] 1 | S. cerevisiae deletion strains, locus YGR229C, strain SMI1, stronger effect = lower value 0.972 | [26] 1.02 | [78] 1 | [79] 0.991 | [80] 1.02 | [81] 0.962 | [82] 0.999 | [83] 1.04 | [84] 0.912 | [85] 1.03 | [86] 0.994 | [87] 0.999 | S. cerevisiae deletion strains, locus YMR307W, strain GAS1, stronger effect = lower value 1.11 | [88] 1.01 | [89] 0.992 | [90] 0.988 | [91] 0.996 | [92] 1.02 | [93] 0.983 | [94] 0.99 | S. cerevisiae strains, strain wild type, stronger effect = lower value 0.97

CC1=CC(=O)N(c2ccc(F)c(Cl)c2)C1=O
active: [8] 0.76 | [11] 0.345 | [15] 0.376 | [16] 0.243 | [17] 0.371 | [21] 0.443 | [23] 0.461 | [24] 0.387 | [25] 0.335 | [26] 0.173 | [27] 0.195 | [28] 0.235 | [29] 0.395 | [31] 0.168 | [33] 0.377 | [35] 0.219 | [36] 0.166 | [37] 0.474 | [38] 0.347 | [39] 0.386 | [41] 0.506 | [42] 0.335 | [43] 0.457 | [44] 0.404 | [45] 0.274 | [47] 0.407 | [50] 0.477 | [52] 0.156 | [55] 0.34 | [57] 0.335 | [58] 0.549 | [59] 0.524 | [60] 0.225 | [62] 0.233 | [63] 0.398 | [64] 0.455 | [66] 0.206
inactive: [1] 0.966 | [2] 0.974 | [3] 0.964 | [4] 0.971 | [5] 0.975 | [6] 0.966 | [7] 0.976 | [9] 0.979 | [10] 0.986 | [12] 0.978 | [13] 0.983 | [14] 0.97 | [18] 0.974 | [19] 0.96 | [20] 0.975 | [22] 0.967 | [30] 0.975 | [32] 0.953 | [34] 0.987 | [40] 0.974 | [46] 0.962 | [48] 0.973 | [49] 0.982 | [51] 0.963 | [53] 0.973 | [54] 0.973 | [56] 0.966 | [61] 0.98 | [65] 0.964 | [67] 0.97 | [68] 0.974 | [69] 0.976 | [70] 0.973 | [71] 0.966
